From PubChem BioAssay
Calls of active or inactive are those of the source.

How the values were obtained:
[1] = system: Human papillomavirus type 1a protein E7 (residues 44-93); assay: small molecules binding HPV E7 44-93 – biochemical, small-molecule microarray, residues 44-93, 635 nm fluorescence, primary screen (AID 1108); conditions: fluorescence 635 nm, higher = more signal;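 note: E7 fragment applied at 1 µg/mL in TBST for 1 h at 4 C; score combines spot fluorescence with its signal to noise ratio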
[2] = hepatitis C replication reporter changes, two-sided – Huh7 cells, luciferase reporter, HCV replication inhibitor project, primary screen (AID 1109); conditions: Huh7 HCV replicon luciferase reporter, 48 h; higher = more signal;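 note: huh7 hepatoma cells harbouring a luciferase neomycin HCV replicon reporter; luciferase luminescence as measure of HCV replicon replication; test concentration not given here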
[3] = molecular target: Left-right determination factor 2 (Homo sapiens) (UniProt O00292); assay: small molecules binding LEFTY2 protein – biochemical, small-molecule microarray, 635 nm fluorescence scan, primary screen (AID 1110); conditions: higher = more signal
[4] = molecular target: Calmodulin-1 (Homo sapiens) (UniProt P0DP23); assay: small molecules binding calmodulin-1 with EGTA – biochemical, small-molecule microarray, Cy5-labelled CALM1, profiling panel (AID 1111); conditions: Cy5-CALM1 binding fluorescence, higher = more signal;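 note: labelled calmodulin applied in Tris saline Tween buffer holding calcium plus EGTA and DTT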
[5] = molecular target: Calmodulin-1 (Homo sapiens) (UniProt P0DP23); assay: small molecules binding Ca-loaded calmodulin-1 – biochemical, small-molecule microarray, Cy5-labelled CALM1, plus calcium, artefact control for SMM control-protein annotation, profiling panel (AID 1112); conditions: Cy5-CALM1 binding fluorescence, higher = more signal;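 note: score merges spot fluorescence with signal to noise from triplicate slides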
[6] = probe aWnt5a binding to arrayed compounds – biochemical, biotinylated probe, 635/667 nm fluorescence, primary screen (AID 1113); conditions: small-molecule microarray, higher = more signal;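 note: score merges 667 nm fluorescence intensity with signal-to-noise per printed feature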
[7] = probe aShh binding to arrayed compounds – biochemical, biotinylated probe, 635/667 nm fluorescence, primary screen (AID 1114); conditions: small-molecule microarray, higher = more signal;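 note: probe is biotin-labelled aShh protein from a stem cell growth factor screen; measures binding of labelled protein to compounds printed on the slide; score merges feature fluorescence at 667 nm with signal-to-noise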
[8] = probe aNog binding to arrayed compounds – biochemical, biotinylated probe, 635/667 nm fluorescence, primary screen (AID 1115); conditions: small-molecule microarray, higher = more signal;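 note: probe is biotinylated aNog protein used at 0.15 µg/mL for 1 h at 4 C; z-score combines 667 nm fluorescence of each spot with its signal to noise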
[9] = molecular target: Torsin-1A-interacting protein 1 (Homo sapiens) (UniProt Q5JTV8); assay: compound microarray binding of lysate hLAP1 – cell lysate, small-molecule microarray, COS7 lysate, 635/667 nm fluorescence, primary screen (AID 1116); conditions: 635 nm fluorescence, higher = more signal
[10] = molecular target: Alpha-bungarotoxin (Bungarus multicinctus) (UniProt P60615); assay: compounds binding labelled alpha-BTX control protein – biochemical, small-molecule microarray, Alexa647 label, 635/667 nm fluorescence, artefact control for SMM control protein annotation, profiling panel (AID 1117); conditions: alpha-BTX-A647 binding fluorescence, higher = more signal
Albumin (Bos taurus) = Albumin (Bos taurus) (UniProt P02769); assay: compounds binding labelled BSA control protein – biochemical, small-molecule microarray, Alexa647 label, 635/667 nm fluorescence, artefact control for SMM control protein annotation, profiling panel (AID 1118); conditions: BSA-A647 binding, fluorescence 635 nm, higher = more signal;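 note: score merges 667 nm emission intensity and signal-to-noise per printed compound spot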
[11] = probe aXIP binding to arrayed compounds – biochemical, NeuroSMM set, 635/667 nm fluorescence, primary screen (AID 1119); conditions: small-molecule microarray, higher = more signal, called active from +8 up or from −8 down;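 note: probe is the protein aXip251-270 applied at 1 µg/mL to compound-printed slides; binding of probe to printed compounds measured as 667 nm fluorescence plus signal to noise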
[12] = probe aNOTCH3 binding on compound microarray – biochemical, small-molecule microarray, 635/667 nm fluorescence, primary screen (AID 1120); conditions: higher = more signal;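 note: probe is a biotin-tagged antibody raised against NOTCH3 rather than NOTCH3 protein; score merges spot fluorescence near 667 nm with spot signal to noise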
[13] = probe aNOTCH2 binding on compound microarray – biochemical, small-molecule microarray, 635/667 nm fluorescence, primary screen (AID 1121); conditions: higher = more signal;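 note: score merges feature fluorescence read at 667 nm with its signal to noise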
[14] = molecular target: Carbonic anhydrase 2 (Homo sapiens) (UniProt P00918); assay: compounds binding carbonic anhydrase 2 – biochemical, small-molecule microarray, Alexa647-labelled CAII, profiling panel (AID 1122); conditions: CAII-A647 binding fluorescence, higher = more signal
[15] = COS7 lysate on small-molecule microarray, probe aHis, 635 nm (AID 1123); conditions: COS7 cell lysate, fluorescence, higher = more signal;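 note: z-score combines 667nm fluorescence intensity with signal-to-noise per printed compound spot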
[16] = probe aLAP1 signal on lysate-treated microarray – cell lysate, small-molecule microarray, COS7 lysate, primary screen (AID 1124); conditions: probe aLAP1, fluorescence, higher = more signal;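 note: lysate comes from COS7 cells expressing LAP1 and is applied at 0.3 µg/mL; score merges spot fluorescence near 667 nm with signal-to-noise over triplicate slides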
Sam68 (KHDRBS1) = assay: compounds binding KHDRBS1 protein – biochemical, small-molecule microarray, 635 nm fluorescence, primary screen (AID 1125); conditions: higher = more signal;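 note: score merges 667 nm channel intensity with signal to noise over triplicate slides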
[17] = system: Chordin-like protein 2 (CHRDL2); assay: compounds binding chordin-like 2 – biochemical, small-molecule microarray, 635 nm fluorescence, primary screen (AID 1126); conditions: fluorescence 635 nm, higher = more signal;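 note: printed compound slides probed with Chrdl2 protein at 4 µg/mL for 1 h at 4 C; score merges 667 nm emission intensity with signal to noise over three replicate slides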
[18] = molecular target: Concanavalin-A (Canavalia ensiformis) (UniProt P02866); assay: compounds binding concanavalin A lectin – biochemical, small-molecule microarray, Alexa647 label, 635 nm, artefact control for SMM control protein annotation, primary screen (AID 1127); conditions: ConA-A647 binding fluorescence, higher = more signal;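 note: z combines 667 nm emission intensity with signal-to-noise across three replicate slides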
Sequence of Concanavalin-A (Canavalia ensiformis) (P02866 whole entry, looked up): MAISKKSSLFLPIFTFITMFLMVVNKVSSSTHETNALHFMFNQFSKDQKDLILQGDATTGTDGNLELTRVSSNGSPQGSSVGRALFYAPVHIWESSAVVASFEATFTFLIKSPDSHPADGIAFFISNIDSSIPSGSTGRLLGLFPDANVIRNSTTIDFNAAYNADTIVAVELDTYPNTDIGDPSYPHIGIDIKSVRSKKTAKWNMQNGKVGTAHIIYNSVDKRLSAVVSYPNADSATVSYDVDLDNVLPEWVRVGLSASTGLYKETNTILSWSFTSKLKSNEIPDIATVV

Sequence of Left-right determination factor 2 (Homo sapiens) (O00292 whole entry, looked up): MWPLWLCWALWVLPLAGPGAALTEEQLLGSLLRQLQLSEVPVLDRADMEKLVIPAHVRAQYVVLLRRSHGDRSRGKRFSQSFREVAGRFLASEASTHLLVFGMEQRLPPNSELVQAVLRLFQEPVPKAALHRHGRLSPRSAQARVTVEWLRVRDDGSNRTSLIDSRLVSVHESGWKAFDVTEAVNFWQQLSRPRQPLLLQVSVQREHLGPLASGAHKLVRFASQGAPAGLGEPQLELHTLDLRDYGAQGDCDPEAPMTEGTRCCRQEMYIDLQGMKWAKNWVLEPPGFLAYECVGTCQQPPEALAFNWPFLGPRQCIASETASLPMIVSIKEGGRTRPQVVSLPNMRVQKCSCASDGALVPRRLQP
Sequence of Alpha-bungarotoxin (Bungarus multicinctus) (P60615 whole entry, looked up): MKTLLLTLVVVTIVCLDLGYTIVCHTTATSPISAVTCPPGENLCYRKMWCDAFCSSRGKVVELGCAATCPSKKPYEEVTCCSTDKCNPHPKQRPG
Sequence of Albumin (Bos taurus) (P02769 whole entry, looked up): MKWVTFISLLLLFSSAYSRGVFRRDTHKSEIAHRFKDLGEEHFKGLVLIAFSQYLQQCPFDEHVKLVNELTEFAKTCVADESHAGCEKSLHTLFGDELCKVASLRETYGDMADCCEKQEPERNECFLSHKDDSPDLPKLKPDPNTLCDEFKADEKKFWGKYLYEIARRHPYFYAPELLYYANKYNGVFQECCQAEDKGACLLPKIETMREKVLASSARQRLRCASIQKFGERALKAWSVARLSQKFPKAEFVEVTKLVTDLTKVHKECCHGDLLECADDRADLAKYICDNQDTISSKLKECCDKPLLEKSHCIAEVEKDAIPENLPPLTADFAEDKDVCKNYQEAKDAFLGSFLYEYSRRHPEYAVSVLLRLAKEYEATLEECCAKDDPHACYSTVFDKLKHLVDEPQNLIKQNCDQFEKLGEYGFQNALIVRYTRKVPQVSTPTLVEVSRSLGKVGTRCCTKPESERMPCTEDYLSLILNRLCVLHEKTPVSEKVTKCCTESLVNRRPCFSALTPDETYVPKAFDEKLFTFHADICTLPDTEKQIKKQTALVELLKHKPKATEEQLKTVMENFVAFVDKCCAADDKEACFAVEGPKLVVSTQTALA
Sequence of Torsin-1A-interacting protein 1 (Homo sapiens) (Q5JTV8 whole entry, looked up): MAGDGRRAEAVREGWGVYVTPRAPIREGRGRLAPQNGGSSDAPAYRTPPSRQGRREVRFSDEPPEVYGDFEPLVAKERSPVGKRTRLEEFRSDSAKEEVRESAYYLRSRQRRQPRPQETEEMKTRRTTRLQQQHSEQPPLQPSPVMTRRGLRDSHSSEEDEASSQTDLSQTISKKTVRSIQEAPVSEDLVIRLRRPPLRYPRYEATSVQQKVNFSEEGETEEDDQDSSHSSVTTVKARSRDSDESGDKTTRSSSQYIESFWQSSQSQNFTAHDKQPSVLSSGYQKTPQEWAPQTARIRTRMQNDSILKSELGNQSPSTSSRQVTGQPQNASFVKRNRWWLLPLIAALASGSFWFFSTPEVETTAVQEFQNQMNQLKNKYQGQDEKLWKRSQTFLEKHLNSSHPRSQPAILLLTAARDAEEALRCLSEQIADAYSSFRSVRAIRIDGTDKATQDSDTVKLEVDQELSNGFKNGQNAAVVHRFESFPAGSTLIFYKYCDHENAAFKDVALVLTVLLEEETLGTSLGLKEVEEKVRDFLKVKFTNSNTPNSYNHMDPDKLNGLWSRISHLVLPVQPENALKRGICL

Row | Structure (SMILES) | composite z-score [1] | z-score [2] | composite z-score [3] | composite z-score [4] | composite z-score [5] | composite z-score [6] | composite z-score [7] | composite z-score [8] | composite z-score [9] | composite z-score [10] | composite z-score (Albumin (Bos taurus)) | composite Z-score [11] | composite z-score [12] | composite z-score [13] | composite z-score [14] | composite z-score [15] | composite z-score [16] | composite z-score (Sam68 (KHDRBS1)) | composite z-score [17] | composite z-score [18]
1 | COC(=O)[C@@]1(Cc2ccccc2CN=[N+]=[N-])N=C(c2ccc(OCCCO)cc2)O[C@H]1c1ccccc1 | 0.155 | -3.09 | -0.59 | -0.426 | 0.161 | 0.0101 | -0.0375 | 1.48 | 1.42 | 0.779 | 0.0186 | 0.951 (inactive) | 0.177 | 0.0919 | 0.645 | 2.52 | 0.717 | 0.711 | 0.4 | 0.686
2 | CCOC(=O)C1=CCC(c2ccccc2)N(S(=O)(=O)c2ccc([N+](=O)[O-])cc2)C1 (stereo not given) | 0.992 | -1.93 | -0.276 | -0.36 | -0.0871 | -0.147 | 0.0048 | -0.425 | 0.853 | -0.165 | 0.193 | -0.275 (inactive) | -0.0077 | -0.108 | 0.0862 | 1.07 | 0.173 | 0.439 | 0.0332 | -0.104
3 | COC(=O)[C@@]1(Cc2ccccc2)[C@H]2c3cc(C(=O)N(C)C)n(CCn4cc([N+](=O)[O-])nc4C)c3C[C@H]2CN1C(=O)c1ccccc1 | 1.15 | -0.347 | 0.0356 | 0.437 | 0.361 | 0.0162 | 0.0952 | 0.576 | 2.83 | 0.413 | 0.89 | 0.0327 (inactive) | 0.16 | -0.0254 | 0.888 | 2.56 | 0.697 | 1.1 | -0.113 | 0.526
4 | COCCOC(=O)N1C(=O)[C@@]2(c3cc(C#CC4=CCCCC4)ccc31)[C@H](c1ccc(O)cc1)N1[C@H](c3ccccc3)[C@H](c3ccccc3)OC(=O)[C@H]1[C@@H]2C(=O)NC[C@H](O)c1ccccc1 | 1.39 | -1.66 | 0.623 | 0.713 | 0.135 | 0.0324 | 0.296 | -0.614 | 1.39 | 0.791 | 0.613 | 0.225 (inactive) | 0.158 | -0.148 | 0.27 | 1.68 | 1.02 | 1.3 | 0.642 | 0.935
5 | C=C(COC)/C(=C/C[C@@H](OC(C)=O)c1ccc(CO)o1)c1cc(C(=O)OC)ccc1OC | 0.531 | -1.45 | -0.0379 | -0.177 | -0.9 | -0.096 | 0.479 | 0.184 | -0.315 | 0.202 | -0.418 | 0.615 (inactive) | -0.0647 | -0.133 | 0.579 | 0.694 | 0.662 | 0.246 | -0.228 | 0.581
6 | C[C@]1(C(=O)NCC(F)(F)F)c2ccccc2C(=O)N(Cc2ccccc2)[C@H]1c1ccc(CO)cc1 | -0.0857 | -0.501 | -0.722 | -0.21 | 0.799 | -0.287 | -0.147 | -0.0799 | 0.015 | -0.553 | -1.14 | -0.222 (inactive) | -0.221 | -0.123 | 0.448 | -0.145 | 0.498 | -1.22 | -1.7 | 0.0038
